The full data set covers some 8,800 targets. This sample favours those with a hit. About 0.5% of all pairs of compound and target were hits.
The targets below were run with C=CC(=O)N1CCC[C@@H](n2nc(-c3ccc(Oc4ccccc4)cc3)c3c(N)ncnc32)C1 [ibrutinib] (assay: log2 fold change, soluble protein after heating vs DMSO (PISA); higher = thermal stabilisation; K562 lysate, 10 uM; active = over 0.2 and 3.5 SD of the protein, either way, in both replicates (recomputed)).
Procedure, shortened: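 K562 pellets were dounce-homogenised in PBS pH 7.4 with 1 mM MgCl2, and the crude extract at 1 mg/mL protein was treated with 10 μM compound for 30 min. Aliquots were heated for 3 min across 48°C-58°C, pooled, and brought to 0.5% NP-40 at 4°C; soluble protein was the supernatant after 21,000xg for 90 min. Soluble protein was quantified by TMTpro 16plex LC-MS/MS with channel sums equalised, and reported as log2 fold change in thermal stability against DMSO controls, with values from duplicates.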

UniProt Q9NVC6, sequence (Q9NVC6 whole entry, looked up): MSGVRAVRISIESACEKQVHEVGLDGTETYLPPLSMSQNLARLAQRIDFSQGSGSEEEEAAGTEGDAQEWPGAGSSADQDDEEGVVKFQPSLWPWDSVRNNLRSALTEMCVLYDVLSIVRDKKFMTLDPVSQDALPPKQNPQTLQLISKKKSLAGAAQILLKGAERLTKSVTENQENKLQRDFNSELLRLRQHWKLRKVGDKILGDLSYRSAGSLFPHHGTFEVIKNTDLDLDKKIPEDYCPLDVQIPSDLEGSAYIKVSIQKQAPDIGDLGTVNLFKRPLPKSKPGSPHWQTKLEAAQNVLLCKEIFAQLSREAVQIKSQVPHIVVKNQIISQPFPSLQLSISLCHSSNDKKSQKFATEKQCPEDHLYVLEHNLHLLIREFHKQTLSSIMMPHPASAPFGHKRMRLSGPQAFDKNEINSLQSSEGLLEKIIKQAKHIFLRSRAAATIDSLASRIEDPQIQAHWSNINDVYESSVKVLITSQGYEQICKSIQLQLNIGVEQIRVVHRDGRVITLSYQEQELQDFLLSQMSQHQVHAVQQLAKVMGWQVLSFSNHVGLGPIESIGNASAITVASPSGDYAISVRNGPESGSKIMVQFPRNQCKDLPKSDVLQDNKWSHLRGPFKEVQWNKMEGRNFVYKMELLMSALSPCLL
UniProt Q96II8, sequence (Q96II8 whole entry, looked up): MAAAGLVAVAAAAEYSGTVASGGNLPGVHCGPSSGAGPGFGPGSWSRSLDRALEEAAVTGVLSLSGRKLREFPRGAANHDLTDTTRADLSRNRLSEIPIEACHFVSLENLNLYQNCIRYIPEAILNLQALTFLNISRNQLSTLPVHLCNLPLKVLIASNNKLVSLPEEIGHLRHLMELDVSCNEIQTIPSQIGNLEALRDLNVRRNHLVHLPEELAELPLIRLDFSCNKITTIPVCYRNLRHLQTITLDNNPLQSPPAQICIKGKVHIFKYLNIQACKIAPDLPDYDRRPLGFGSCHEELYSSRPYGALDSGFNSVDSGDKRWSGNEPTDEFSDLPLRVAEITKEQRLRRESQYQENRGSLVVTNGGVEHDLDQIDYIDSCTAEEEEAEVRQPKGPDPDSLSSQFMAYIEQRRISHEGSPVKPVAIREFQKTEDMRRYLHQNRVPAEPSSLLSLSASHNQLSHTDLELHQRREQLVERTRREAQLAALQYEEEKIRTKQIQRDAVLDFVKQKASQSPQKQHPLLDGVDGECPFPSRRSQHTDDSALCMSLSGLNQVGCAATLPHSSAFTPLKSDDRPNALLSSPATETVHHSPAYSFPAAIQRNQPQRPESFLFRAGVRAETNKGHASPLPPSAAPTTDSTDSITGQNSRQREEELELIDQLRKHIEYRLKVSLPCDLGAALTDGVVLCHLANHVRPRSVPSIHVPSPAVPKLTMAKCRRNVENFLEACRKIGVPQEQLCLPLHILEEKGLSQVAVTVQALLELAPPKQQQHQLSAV
UniProt O95819, sequence (O95819 whole entry, looked up): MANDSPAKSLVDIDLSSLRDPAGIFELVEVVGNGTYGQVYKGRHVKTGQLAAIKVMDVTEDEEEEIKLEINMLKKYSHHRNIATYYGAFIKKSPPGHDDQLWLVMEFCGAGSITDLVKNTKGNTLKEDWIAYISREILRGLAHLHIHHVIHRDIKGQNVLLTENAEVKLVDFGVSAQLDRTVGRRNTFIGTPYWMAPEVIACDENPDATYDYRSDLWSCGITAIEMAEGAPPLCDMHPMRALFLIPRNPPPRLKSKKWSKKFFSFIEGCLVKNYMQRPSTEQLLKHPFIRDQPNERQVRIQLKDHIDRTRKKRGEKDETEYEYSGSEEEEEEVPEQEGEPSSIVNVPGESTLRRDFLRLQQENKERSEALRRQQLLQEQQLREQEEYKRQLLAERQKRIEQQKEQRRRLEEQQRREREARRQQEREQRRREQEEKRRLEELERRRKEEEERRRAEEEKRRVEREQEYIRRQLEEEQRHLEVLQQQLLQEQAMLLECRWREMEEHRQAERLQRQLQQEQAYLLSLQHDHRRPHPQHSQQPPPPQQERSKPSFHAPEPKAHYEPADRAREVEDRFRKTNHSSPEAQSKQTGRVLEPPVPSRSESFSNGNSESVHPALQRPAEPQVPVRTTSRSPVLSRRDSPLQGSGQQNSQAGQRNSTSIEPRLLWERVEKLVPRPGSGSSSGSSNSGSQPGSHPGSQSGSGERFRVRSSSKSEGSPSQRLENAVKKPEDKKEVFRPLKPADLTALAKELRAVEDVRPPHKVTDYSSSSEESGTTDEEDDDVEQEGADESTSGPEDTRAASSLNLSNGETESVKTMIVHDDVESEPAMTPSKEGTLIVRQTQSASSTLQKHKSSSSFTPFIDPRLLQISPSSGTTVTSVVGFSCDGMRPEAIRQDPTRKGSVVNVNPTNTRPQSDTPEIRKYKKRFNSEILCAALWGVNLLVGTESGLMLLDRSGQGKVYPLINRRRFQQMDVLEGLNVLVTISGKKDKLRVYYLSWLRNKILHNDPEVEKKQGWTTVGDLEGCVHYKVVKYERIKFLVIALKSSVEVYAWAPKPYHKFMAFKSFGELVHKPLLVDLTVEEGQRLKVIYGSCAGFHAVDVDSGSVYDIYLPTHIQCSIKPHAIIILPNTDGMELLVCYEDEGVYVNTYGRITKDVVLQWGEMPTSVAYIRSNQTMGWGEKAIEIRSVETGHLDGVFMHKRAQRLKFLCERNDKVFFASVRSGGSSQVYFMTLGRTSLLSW
UniProt Q7Z4S6, sequence (Q7Z4S6 whole entry, looked up): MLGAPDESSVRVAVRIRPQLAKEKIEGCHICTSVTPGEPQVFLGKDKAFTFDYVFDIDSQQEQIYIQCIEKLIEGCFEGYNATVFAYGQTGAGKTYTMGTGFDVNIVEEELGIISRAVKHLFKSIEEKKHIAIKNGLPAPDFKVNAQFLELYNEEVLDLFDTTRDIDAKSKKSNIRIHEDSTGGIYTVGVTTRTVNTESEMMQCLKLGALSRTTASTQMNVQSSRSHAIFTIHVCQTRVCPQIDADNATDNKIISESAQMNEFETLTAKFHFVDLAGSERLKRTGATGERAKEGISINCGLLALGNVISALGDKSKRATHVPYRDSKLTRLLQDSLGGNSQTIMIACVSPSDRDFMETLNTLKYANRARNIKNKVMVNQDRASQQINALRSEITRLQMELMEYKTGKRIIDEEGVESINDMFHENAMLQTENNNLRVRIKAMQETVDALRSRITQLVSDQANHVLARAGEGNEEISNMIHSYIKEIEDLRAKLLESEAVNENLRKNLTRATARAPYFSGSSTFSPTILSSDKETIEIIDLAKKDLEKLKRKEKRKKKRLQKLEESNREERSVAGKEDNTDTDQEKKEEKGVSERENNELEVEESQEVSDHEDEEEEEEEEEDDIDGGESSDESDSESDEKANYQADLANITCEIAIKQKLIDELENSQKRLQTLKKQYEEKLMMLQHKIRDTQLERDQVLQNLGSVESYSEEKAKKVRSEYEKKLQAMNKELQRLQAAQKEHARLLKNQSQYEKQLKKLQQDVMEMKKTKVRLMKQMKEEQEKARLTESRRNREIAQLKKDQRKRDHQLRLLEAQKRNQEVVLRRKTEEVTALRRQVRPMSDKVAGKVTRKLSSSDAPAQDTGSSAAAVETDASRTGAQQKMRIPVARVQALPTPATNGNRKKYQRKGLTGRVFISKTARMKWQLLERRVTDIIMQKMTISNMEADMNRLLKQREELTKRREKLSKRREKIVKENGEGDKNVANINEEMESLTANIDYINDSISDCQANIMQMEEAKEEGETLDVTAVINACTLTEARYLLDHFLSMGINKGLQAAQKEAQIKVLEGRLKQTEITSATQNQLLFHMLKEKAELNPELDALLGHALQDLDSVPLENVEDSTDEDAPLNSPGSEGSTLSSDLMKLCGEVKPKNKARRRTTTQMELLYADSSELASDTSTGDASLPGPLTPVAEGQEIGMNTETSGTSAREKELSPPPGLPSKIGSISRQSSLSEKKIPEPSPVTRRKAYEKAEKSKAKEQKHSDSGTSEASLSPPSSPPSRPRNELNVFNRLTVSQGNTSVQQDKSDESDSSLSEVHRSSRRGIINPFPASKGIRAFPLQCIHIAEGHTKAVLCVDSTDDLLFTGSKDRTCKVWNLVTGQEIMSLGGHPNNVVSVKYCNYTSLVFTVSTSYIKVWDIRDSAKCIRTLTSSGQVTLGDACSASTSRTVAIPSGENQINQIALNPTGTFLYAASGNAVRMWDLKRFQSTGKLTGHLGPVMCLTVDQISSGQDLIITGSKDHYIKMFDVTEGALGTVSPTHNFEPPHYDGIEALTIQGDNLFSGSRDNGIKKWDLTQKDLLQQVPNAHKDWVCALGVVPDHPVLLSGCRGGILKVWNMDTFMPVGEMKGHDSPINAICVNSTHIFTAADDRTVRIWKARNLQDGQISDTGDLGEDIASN
UniProt Q68D91, sequence (Q68D91 whole entry, looked up): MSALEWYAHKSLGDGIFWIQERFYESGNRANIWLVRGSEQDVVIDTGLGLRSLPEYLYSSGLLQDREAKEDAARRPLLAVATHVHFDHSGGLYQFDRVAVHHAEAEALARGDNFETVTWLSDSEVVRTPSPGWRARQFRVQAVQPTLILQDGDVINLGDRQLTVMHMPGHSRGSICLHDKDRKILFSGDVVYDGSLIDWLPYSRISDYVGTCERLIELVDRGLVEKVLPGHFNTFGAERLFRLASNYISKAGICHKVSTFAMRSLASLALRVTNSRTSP
UniProt Q02750, sequence (Q02750 whole entry, looked up): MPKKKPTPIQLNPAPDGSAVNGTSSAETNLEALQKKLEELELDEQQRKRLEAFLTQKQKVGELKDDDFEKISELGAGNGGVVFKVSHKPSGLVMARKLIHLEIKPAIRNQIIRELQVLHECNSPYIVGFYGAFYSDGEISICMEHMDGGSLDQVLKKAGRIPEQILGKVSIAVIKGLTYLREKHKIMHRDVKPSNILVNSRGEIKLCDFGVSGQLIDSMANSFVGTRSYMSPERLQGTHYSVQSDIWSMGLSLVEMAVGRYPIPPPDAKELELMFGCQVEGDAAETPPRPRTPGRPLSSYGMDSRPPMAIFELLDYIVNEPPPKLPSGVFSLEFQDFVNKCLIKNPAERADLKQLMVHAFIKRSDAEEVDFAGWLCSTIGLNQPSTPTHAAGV

log2 fold change, inactive:
MAP1S (UniProt Q66K74) -0.008
MON2 isoform 5 (UniProt Q7Z3U7) -0.027
LRPPRC (UniProt P42704) 0.006
LBR (UniProt Q14739) 0.034
MAPK14 (UniProt Q16539) 0.042
MLST8 (UniProt Q9BVC4) 0
MMS19 isoform 8 (UniProt Q96T76) -0.023
KNL1 (UniProt Q8NG31) 0.009
KLC1 isoform 6 (UniProt Q07866) -0.022
MICU1 isoform 3 (UniProt Q9BPX6) -0.011
MOCS1 isoform 8 (UniProt Q9NZB8) 0.186
KLHL36 (UniProt Q8N4N3) 0.002
MAP2K4 isoform 2 (UniProt P45985) 0.051
MED17 (UniProt Q9NVC6) 0.018
MAP2K5 (UniProt Q13163) 0.007
LRWD1 (UniProt Q9UFC0) 0.082
MCMBP (UniProt Q9BTE3) 0.001
MRPL15 (UniProt Q9P015) 0.003
MAST4 (UniProt O15021) 0.019
MBLAC2 (UniProt Q68D91) 0.05
KNSTRN (UniProt Q9Y448) -0.017
MAP4K4 isoform 3 (UniProt O95819) -0.052
MACROD1 (UniProt Q9BQ69) 0
MAPK9 (UniProt P45984) -0.024
LRRC40 (UniProt Q9H9A6) 0.017
MRPL10 isoform 2 (UniProt Q7Z7H8) -0.062
MICB, A0A140T979 0.074
LIG3 (UniProt P49916) -0.006
MAPKAPK3 (UniProt Q16644) 0.011
KIF2C (UniProt Q99661) 0.004
LRCH3 (UniProt Q96II8) -0.052
LYAR (UniProt Q9NX58) -0.009
MGST1 (UniProt P10620) 0.052
KLC4 isoform 3 (UniProt Q9NSK0) -0.007
MAPKAPK5 (UniProt Q8IW41) -0.001
MED10 (UniProt Q9BTT4) -0.029
LPIN1 isoform 7 (UniProt Q14693) 0.02
KIF21A isoform 5 (UniProt Q7Z4S6) 0.027
MAP2K1 (UniProt Q02750) 0.204
